Among all 47,000 compounds or so, about 3,100 (6.6%) were called active. This is one part of a sample in which actives are shown more often than they occur. No stated cut-off is given here; in the data, active means inhibition above about 30%; inactive means the rest.
Target: Ubiquitin carboxyl-terminal hydrolase 17-like protein 5 (Homo sapiens) (UniProt A8MUK1)
Assay: inhibitors of human USP17 deubiquitinase (AID 1645855)
Settings: purified USP17, Ub-rhodamine cleavage fluorescence, 3 h; at 50 µM; stronger effect = higher value

Chain of Ubiquitin carboxyl-terminal hydrolase 17-like protein 5 (Homo sapiens) (A8MUK1 whole entry, looked up): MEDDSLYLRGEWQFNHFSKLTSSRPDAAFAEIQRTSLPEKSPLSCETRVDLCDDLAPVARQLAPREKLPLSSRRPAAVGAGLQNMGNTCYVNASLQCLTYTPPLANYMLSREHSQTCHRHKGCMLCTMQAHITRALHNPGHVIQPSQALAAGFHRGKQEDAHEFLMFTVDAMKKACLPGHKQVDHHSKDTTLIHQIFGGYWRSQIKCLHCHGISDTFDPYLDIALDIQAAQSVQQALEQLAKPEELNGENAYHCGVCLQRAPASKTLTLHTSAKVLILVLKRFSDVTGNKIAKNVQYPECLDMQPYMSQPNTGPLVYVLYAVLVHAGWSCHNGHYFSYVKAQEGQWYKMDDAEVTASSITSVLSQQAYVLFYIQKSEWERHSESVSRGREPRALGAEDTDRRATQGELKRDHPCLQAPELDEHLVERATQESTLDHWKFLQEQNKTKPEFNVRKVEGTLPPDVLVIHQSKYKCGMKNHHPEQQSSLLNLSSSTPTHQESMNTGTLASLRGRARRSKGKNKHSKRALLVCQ

Structure (SMILES)	inhibition
COCCn1c(=O)[nH]c2cc(C(=O)NCc3ccc(Cl)cc3)ccc2c1=O	0.361% (inactive)
Cc1ccc(-c2cc(=O)[nH]c(NCc3ccccc3)n2)cc1	-6.42% (inactive)
COc1ccc(F)cc1-c1ccccc1CC1CNCCNC1=O (stereo not given)	-14.6% (inactive)
CCC(=O)NC(=NCCc1c[nH]c2ccc(Cl)cc12)Nc1nc(C)cc(C)n1	43.9% (active)
Cc1ccc(Cn2cc(-c3noc(-c4ccc[nH]4)n3)nn2)cc1	0.022% (inactive)
O=C(CCc1nnc2ccc(N3CCCCC3)nn12)Nc1ccc(S(=O)(=O)N2CCCCCC2)cc1	16.3% (inactive)
Cc1ccc(S(=O)(=O)Nc2nc3ccccc3n3nnnc23)cc1	-34.7% (inactive)
O=C(C1CC1)N1CCc2cc(S(=O)(=O)NCCCN3CCN(Cc4ccccc4)CC3)ccc21	-6.1% (inactive)
N#Cc1ccccc1OCC(=O)Nc1ccc(-c2cn3ccsc3n2)cc1	46.9% (active)
COc1ccc(NC(=O)c2sc(N3CCOCC3)nc2-c2ccccc2)c(OC)c1	52.7% (active)
COc1ccc(-c2nc3c(c(=O)c4ccccc4n3C)c(=O)n2CCc2ccc(OC)c(OC)c2)cc1	7.74% (inactive)
COc1ccc(-c2ocnc2C(=O)NCc2ccc(OC)c(OC)c2)cc1	-0.808% (inactive)
CCC(C(=O)Nc1cc(=O)[nH]c2nc(CCc3ccccc3)nn12)c1ccccc1 (stereo not given)	2.97% (inactive)
CC(C)(C)CC(=O)N1CCc2cc(-c3csc(NC(=O)c4ccccn4)n3)ccc21	2.12% (inactive)
COc1ccc2[nH]c(C)c(CCNC(=O)c3cccs3)c2c1	0.591% (inactive)
Cn1nc(C(=O)NCCN2CCOCC2)c2c1-c1ccccc1CC2	2.07% (inactive)
O=S(Cc1cc(Sc2ccccc2)nc(-c2ccccn2)n1)c1ccc(Cl)cc1 (stereo not given)	-9.57% (inactive)
Cc1c(CN2CCOC(c3cncc(-c4ccccc4F)n3)C2)cnn1C (stereo not given)	-0.212% (inactive)
Cc1ccc(S(=O)(=O)N2C(=O)CCC2C(=O)N2CCCC2)cc1C (stereo not given)	-4.46% (inactive)
Cn1c(=O)c2ncn(CC(=O)Nc3ccc(-c4nc5ccccc5o4)cc3)c2n(C)c1=O	8.05% (inactive)
Cc1noc(C)c1CC(=O)Nc1cccc(-c2nc3ccccc3[nH]2)c1	0.008% (inactive)
COc1nc(OC)nc(N2CCC(c3nc(C)cc(-c4ncc[nH]4)n3)CC2)n1	-10.1% (inactive)
COc1ccc2c(Sc3ccccc3)c(C(=O)NCc3ccc4c(c3)OCO4)[nH]c2c1	-5.49% (inactive)
COC(=O)c1ccc(NC(=O)CSc2nnc(C(C)Oc3ccccc3)n2C)cc1 (stereo not given)	5.22% (inactive)
O=c1c2[nH]c3ccc(F)cc3c2ncn1CCN1CCCC1	6.33% (inactive)
COc1ccc(CC(=O)Nc2cnc(-c3ccccc3)nc2)cc1	2.89% (inactive)
Cc1c(-c2nn3c(-c4ccco4)nnc3s2)cccc1[N+](=O)[O-]	67.4% (active)
CCC(CC)C(=O)N1CCC(c2nc3c(nnn3Cc3ccccc3)c(=O)[nH]2)CC1	14.7% (inactive)

Structure (SMILES)	inhibition
Cc1noc(C)c1CN1C[C@H](OCc2ccccn2)[C@H]2OCCC[C@H]21	-5.79% (inactive)
O=C1CNC(=O)N1CC(O)Cn1c2ccc(Br)cc2c2cc(Br)ccc21 (stereo not given)	40.1% (active)
CSCC[C@H](NC(=O)N1CCn2c1nc1ccccc12)C(=O)NCc1ccc2c(c1)OCO2	14.2% (inactive)
COc1cc(OC)cc(C(=O)Nc2ccc(S(=O)(=O)Nc3cc(C)on3)cc2)c1	3.28% (inactive)
O=c1[nH]c(-c2ccncc2)nc2c1CCN(Cc1cn[nH]c1-c1ccc(Cl)cc1)C2	-0.0464% (inactive)
O=C(Nc1nnc(-c2cccc([N+](=O)[O-])c2)o1)C1CCN(S(=O)(=O)c2ccc3c(c2)CCC3)CC1	73.8% (active)
O=C(NC1CC1)c1cccc(OCC2CCCN(C(=O)c3cc(F)ccc3F)C2)c1 (stereo not given)	-3.72% (inactive)
c1cc(CNCc2ccc3c(c2)OCO3)ccn1	0.475% (inactive)
COc1cc(NC(=O)c2noc3c2CCc2sccc2-3)cc(OC)c1	48.3% (active)
C[C@H](NC(=O)c1ccc2c(c1)OCO2)c1nc2cc(-c3ccc(F)cc3)ncn2n1	35% (active)
C=C(NC(=O)/C(C)=C/C=C\CCCCCC(C)C)C(=O)N/C(=C/OC)C(=O)OC	-61.8% (inactive)
O=C(c1cccnc1)N1CC[C@@H]2CNS(=O)(=O)[C@@H]2CC1	-5.34% (inactive)
O=C(Cn1c(=O)n(Cc2ccc3c(c2)OCO3)c(=O)c2cccnc21)Nc1ccc(F)cc1	14.6% (inactive)
COc1cccc(CN2C(=O)c3ccccc3C2C(=O)NCc2ccccc2OC)c1 (stereo not given)	13.5% (inactive)
Cc1ccccc1CS(=O)(=O)Cc1ccc(C(=O)Nc2noc3ccccc23)o1	48.3% (active)
CCOc1ccc(NC(=O)Cn2cc(C(=O)c3ccc(Cl)cc3)c(=O)c3cc(OC)ccc32)cc1	57.1% (active)
O=C(c1cc2ccccc2[nH]1)N1CCCC2(COCCN(c3cccnc3)C2)C1 (stereo not given)	16.4% (inactive)
Cc1ccc2c(c1)C(=O)NCC1(CCN(C(=O)c3cscn3)CC1)O2	0.0795% (inactive)
O=C(Cc1nnc2c(-c3nc(C4CC4)no3)cccn12)Nc1ccccc1	69.9% (active)
COc1cccc(N2CCN(C(=O)C3CCN(c4ncnc5onc(C)c45)CC3)CC2)c1	-20.4% (inactive)
CC(=O)c1cccc(NC(=O)c2cccc(-c3nc(-c4ccccc4)no3)c2)c1	1.73% (inactive)
Cc1ccc(C(=O)N2CCc3cc(-c4csc(NC(=O)CNc5ccccc5)n4)ccc32)cc1	32.4% (active)
CN1CCCN(c2nc(-c3cccnc3)nc3ccccc23)CC1	-19% (inactive)
COc1ccc(-c2nc(-c3cccs3)no2)cc1OC	-2.65% (inactive)
CCN(CC)c1ccc2ccc(C(=O)NCCc3ccccn3)cn12	-61.8% (inactive)
O=C(c1sc(N2CCCCC2)nc1-c1ccccc1)c1c[nH]c2ccccc12	-31.2% (inactive)
Cc1ccc(CSc2nnc(/C=C/c3ccccc3)o2)cc1	39.9% (active)
